The record followed here is PubChem BioAssay (EPA / NIEHS).

SMILES strings stand for the structures. Inconclusive results are not listed. Activity calls are given as the source filed them. The calls were made as follows: active = hit-call score of the fitted dose curve at least 0.9, where 1 is the maximum; inconclusive = response in the unintended direction; inactive = score below 0.9.

Retinoic acid receptor RXR-alpha (Homo sapiens), sequence (P19793 whole entry, looked up): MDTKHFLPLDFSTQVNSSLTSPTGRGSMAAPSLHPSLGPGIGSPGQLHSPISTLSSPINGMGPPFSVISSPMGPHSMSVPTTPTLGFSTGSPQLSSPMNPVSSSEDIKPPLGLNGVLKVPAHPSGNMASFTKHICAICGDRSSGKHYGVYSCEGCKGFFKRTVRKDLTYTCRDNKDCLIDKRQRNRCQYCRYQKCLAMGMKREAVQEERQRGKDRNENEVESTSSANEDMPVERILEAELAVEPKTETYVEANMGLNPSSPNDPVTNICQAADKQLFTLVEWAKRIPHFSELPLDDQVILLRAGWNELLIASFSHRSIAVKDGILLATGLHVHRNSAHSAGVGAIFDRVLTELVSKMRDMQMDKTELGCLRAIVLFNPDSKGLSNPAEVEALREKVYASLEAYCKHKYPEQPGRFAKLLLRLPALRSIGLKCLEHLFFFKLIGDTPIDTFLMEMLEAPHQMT

This test concerns the target Retinoic acid receptor RXR-alpha (Homo sapiens) (UniProt P19793). Put plainly: ATG_RXRa_TRANS: Attagene TRANS-FACTORIAL HepG2 Assay for human Retinoid X Receptor alpha (RXRa) (AID 2283012). The protocol:
ATG_TRANS is a cell-based, multiplexed-readout assay that uses HepG2, a human liver cell line, with measurements taken at 24 hours after chemical dosing in a 24-well plate.ATG_RXRa_TRANS is one of 30 assay component(s) measured or calculated from the ATG_TRANS assay. It is designed to make measurements of mRNA induction, a form of inducible reporter, as detected with fluorescence intensity signals by Reverse transcription polymerase chain reaction (RT-PCR) and Capillary electrophoresis technology.Data from the assay component ATG_RXRa_TRANS was analyzed into 1 assay endpoint. This assay endpoint, ATG_RXRa_TRANS, was analyzed in the positive analysis fitting direction relative to DMSO as the negative control and baseline of activity. Using a type of inducible reporter, measures of mRNA for gain-of-signal activity can be used to understand the reporter gene at the transcription factor-level as they relate to the gene RXRA. Furthermore, this assay endpoint can be referred to as a primary readout, because this assay has produced multiple assay endpoints where this one serves a reporter gene function. To generalize the intended target to other relatable targets, this assay endpoint is annotated to the nuclear receptor intended target family, where the subfamily is non-steroidal.
Human liver HepG2 cells are transiently transfected with multiple reporter transcription units (MRTUs) in 6-well plates using FuGene 6 reagent (Roche; 3 ml FuGene/1 mg DNA). The MRTU constructs are regulated by a cis-regulating element (promoter). […] A major difference between the CIS and TRANS system is that in CIS activities of endogenous TFs are measured, whereas the TRANS assay evaluates changes in activities of exogenous, chimeric NR-Gal4 proteins. […] At the end of 24 hour incubation, total RNA was isolated using TriZol reagent (Invitrogen). The isolated RNA is then reverse-transcribed using oligo(dT) primer and Mo-MLV reverse transcriptase (Invitrogen) with DNAse I (Ambion) treatment for 30 min. The one-tenth of the produced cDNA was amplified by PCR using Taq DNA polymerase (Invitrogen) and two reporter sequence-specific primers. The PCR products were fluorescently labeled by primer extension with 6-arboxyfluorescein (6-FAM) 5'-labeled reporter sequence-specific primer (2 min at 95 C, 20 s at 68 C and 10 min at 72 C) and these products were digested with 5U of HpaI (New England Biolabs) for 2h at 37 C. The fragments were purified using Qiaquick PCR columns (Qiagen), analyzed on an ABI 3130xL genetic analyzer (Applied Biosystems) with peak positions identified by using a set of X-rhodamine (ROX)-labeled MapMarker1000 molecular weight standards (BioVentures). The raw capillary electrophoresis data was processed using Attagraph software (Attagene).
Turning to `COC(N)=O`, the compound was called inactive.

As to `CC(O)C(F)(F)C(F)(F)F` (stereo not given), the compound was classed as inactive.

On to `CC(C)(C)OOC(C)(C)C`, for which the compound was classed as inactive.

As to `Cc1ccc2c(c1N)C(=O)c1ccccc1C2=O`, the call was inactive.

For the compound `NNC(N)=S`, the call was inactive.

In the case of `C=CC(=O)OCC(F)(F)C(F)F`, the compound was classed as inactive.

For `CC(Cl)CN(C)C` (stereo not given), the result was inactive.

For the compound `FC(F)(F)C(F)(C(F)(F)F)C(F)(F)C(F)(F)CC1CO1` (stereo not given), the result was inactive.

Take `N#Cc1cc([N+](=O)[O-])ccc1N`: the result was inactive.

Take `CCOP(=S)(NC(C)C)Oc1ccccc1C(=O)OC(C)C` (stereo not given): the outcome was inactive.

Regarding `O=C(O)C=CC(F)(C(F)(F)F)C(F)(F)F`, the result was inactive.

For the compound `CC1=C(C(=O)Nc2ccccc2)S(=O)(=O)CCO1`, the outcome was inactive.

For `CCCCCCCc1ccc(O)cc1`, the compound was called inactive.

Turning to `CO/N=C(/C(=O)OC)c1ccccc1COc1ccccc1C`, the outcome was inactive.

For the compound `ClC(Cl)(Cl)c1ccccc1`, the compound was called inactive.

For `O=[N+]([O-])c1cc(Cl)ccc1Cl`, the compound was classed as inactive.

With `FC(F)(F)c1ccc(Cl)cc1`, the compound was classed as inactive.

Consider `CC(=O)CCc1ccc2c(c1)OCO2`, for which the call was inactive.

As to `Cc1ccc([N+](=O)[O-])cc1C`, the compound was called inactive.

With `O=C(O)C(F)(F)C(F)(F)C(=O)O`, the result was inactive.

As for `O=P(Oc1ccccc1)(Oc1ccccc1)Oc1ccccc1`, the compound was called inactive.

On to `CC(O)C#N` (stereo not given), for which the result was inactive.

For the compound `CCOc1ccc(C(C)(C)COCc2cccc(Oc3ccccc3)c2)cc1`, the compound was called inactive.

Turning to `CCOP(=S)(OCC)SCn1nnc2ccccc2c1=O`, the outcome was inactive.

As to `O=S(=O)(c1ccc(O)cc1)c1ccc(O)cc1`, the compound was classed as inactive.

As to `O=C(O)C(F)(OC(F)(F)C(F)(F)C(F)(F)F)C(F)(F)F` (stereo not given), the call was inactive.

Regarding `O=c1[nH]c2ccccc2c(=O)o1`, the outcome was inactive.

`C=CC(=O)OCC(CC)(COC(=O)C=C)COC(=O)C=C`: the compound was classed as inactive.

Consider `N#Cc1ccc(O)cc1`, for which the call was inactive.

Consider `Nc1ccc([N+](=O)[O-])cc1Cl`, for which the compound was called inactive.

On to `CCCCC(CC)COC(=O)c1c(Br)c(Br)c(Br)c(Br)c1C(=O)OCC(CC)CCCC` (stereo not given), for which the call was inactive.

For `CCCCc1ccccc1`, the result was inactive.

For `CSC(C)(C)C=NO`, the compound was classed as inactive.

As for `CC(C)(C)c1ccc(O)cc1`, the compound was classed as inactive.

On to `ClC(Cl)=C(c1ccc(Cl)cc1)c1ccccc1Cl`, for which the outcome was inactive.

`OCC(F)(F)OC(F)(F)C(F)(F)OC(F)(F)CO`: the compound was called inactive.

As to `Nc1cc2c3c(c1)C(c1ccccc1)=N[C@@H](NC(=O)c1cccnc1)C(=O)N3CC2`, the compound was called inactive.

Consider `CNC(=O)Oc1ccc(N(C)C)c(C)c1`, for which the compound was called inactive.

As for `O=S(=O)(F)C(F)(F)C(F)(F)C(F)(F)C(F)(F)C(F)(F)C(F)(F)C(F)(F)C(F)(F)F`, the call was inactive.

Consider `O=P(OCC(Br)CBr)(OCC(Br)CBr)OCC(Br)CBr` (stereo not given), for which the result was inactive.
